Consider 39 compounds from PubChem BioAssay (Tox21).

SMILES strings stand for the structures. Records with an inconclusive call do not appear. Entries that show only a call come without a potency. The source made the active and inactive calls. Calls follow the shape of the dose curve; as a rule, active = well fitted activation curve with a large enough effect in the repeat runs; inconclusive = weak or mixed curves; inactive = flat fitted curve, though single readings scatter.
Also: nearly all actives have a fitted effect of over 45% in size.
Potency is read from the fitted curve at half-maximal effect.

The first assay is described as follows: A CellTox Green Cytotoxicity Assay to monitor cytotoxicity in HEK293 cells - 24 hour (AID 1224875). The settings on record: CellTox Green fluorescence; series mostly up to 76.8 µM. Summed up:
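Each value comes from one timepoint of a single continuous run in which HEK293 cells with CellTox Green were exposed to compound for up to 40 h at 37 C, dye fluorescence rising with cell death.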
In the case of `C=CCCC`, the Potency entry is “inactive”.

On to `CC(C)(C)c1ccc(CCC=O)cc1`, for which the Potency result was “inactive”.

In the case of `O=C(Nc1ccccc1)c1cc([N+](=O)[O-])ccc1Cl`, the Potency result was “inactive”.

Take `CC(C)=CCC[C@H](C)CCO`: the Potency result was “inactive”.

With `CC(=O)Nc1ccn(C2COC(COC(=O)c3ccccc3)O2)c(=O)n1` (stereo not drawn), the Potency entry is “inactive”.

Take `N#C[C@@H]1CC(F)(F)CN1C(=O)CNC1CC2CCC(C1)N2c1ncccn1` (stereo partly drawn): the Potency entry is “inactive”.

`CC(C)=CCCC(C)C=O` (stereo not drawn): the Potency entry is “inactive”.

As for `C=CC(=O)NC(C)(C)C`, the Potency result is “inactive”.

As to `C1=COCCC1`, the Potency entry is “inactive”.

As for `CCOC(OCC)OCC`, the Potency result was “inactive”.

Regarding `[O-][n+]1ccc(Cl)cc1`, the Potency result was “inactive”.

For the compound `CC1(C)C(=O)NC(=O)N1CO`, the Potency entry was “inactive”.

As for `CCCCCCCCS`, the Potency result was “inactive”.

With `O=C(NC1CCN(CCc2c[nH]c3ccccc23)CC1)c1ccccc1`, the Potency entry was “inactive”.

On to `CCC(C(=O)O)c1ccc(N2Cc3ccccc3C2=O)cc1` (stereo not drawn), for which the Potency entry is “inactive”.

In the case of `Cc1ccccc1CCO`, the Potency result was “inactive”.

As to `O=c1[nH]nc(-c2ccc([N+](=O)[O-])o2)o1`, the Potency result is “inactive”.

In the case of `CCC(=O)O[C@]1(C(=O)COC)[C@@H](C)C[C@H]2[C@@H]3CCC4=CC(=O)C=C[C@]4(C)C3(F)[C@@H](O)C[C@@]21C` (stereo partly drawn), the Potency result was “inactive”.

As to `O=C(OCCOCCOCCOC(=O)c1ccccc1)c1ccccc1`, the Potency result was “inactive”.

For the compound `COC(=O)c1cc(Cl)ccc1[N+](=O)[O-]`, the Potency result was “inactive”.

For `Cc1cccc(C)c1NC(=O)CN1CCCC1`, the Potency entry is “inactive”.

On to `COC(=O)/C=C/C(C)=C\C=C\C(C)=C\C=C\C=C(C)\C=C\C=C(C)\C=C\C(=O)O`, for which the Potency entry was “inactive”.

Turning to `CCc1ccc(C(=O)C(C)CN2CCCCC2)cc1` (stereo not drawn), the Potency entry was “inactive”.

As for `OCCOc1cccc(OCCO)c1`, the Potency entry is “inactive”.

Consider `C=CC(C)(O)CC/C=C(/C)CCC=C(C)C` (stereo not drawn), for which the Potency result was “inactive”.

For the compound `O=C(OC1C[C@H]2CC[C@@H](C1)[N+]21CCCC1)C(O)(c1ccccc1)c1ccccc1` (stereo partly drawn), the Potency entry was “inactive”.

With `CC(C)(Cc1c[nH]c2ccccc12)NCC(O)COc1ccccc1C#N` (stereo not drawn), the Potency entry was “inactive”.

For the compound `CNc1ccccc1`, the Potency result is “inactive”.

`CCCCCCC/C=C/C=O`: the Potency result was “inactive”.

For `NCCOCCOCCN`, the Potency entry was “inactive”.

Take `FC1(F)C(F)(F)C(F)(F)C2(F)C(F)(C1(F)F)C(F)(F)C(F)(F)C1(F)C(F)(F)C(F)(F)C(F)(F)C(F)(F)C12F` (stereo not drawn): the Potency result was “inactive”.

As to `COc1ccnc2c1CCCCC2S(=O)c1nc2ccccc2[nH]1` (stereo not drawn), the Potency result is “inactive”.

Consider `CCCCCCCCCCCCCCCCN`, for which the Potency is 10.7 µM (active).

For the compound `FC(F)(Cl)C(F)(Cl)Cl`, the Potency entry was “inactive”.

On to `Cc1cc(C)c(C)c(O)c1`, for which the Potency entry was “inactive”.

Turning to `CC(=O)c1cccnc1`, the Potency result is “inactive”.

For the compound `Cc1c(Cl)cccc1[N+](=O)[O-]`, the Potency entry was “inactive”.

Consider `CCN(CC)CC(=O)OCC(=O)[C@@]1(O)CC[C@H]2[C@@H]3CCC4=CC(=O)CC[C@]4(C)[C@H]3[C@@H](O)C[C@@]21C`, for which the Potency result was “inactive”.

Turning to `CCCc1ccc(OC)cc1`, the Potency result is “inactive”.

A short description of another assay: A CellTox Green Cytotoxicity Assay to monitor cytotoxicity in HepG2 cells - 16 hour (AID 1224876). The note with it: CellTox Green fluorescence; series mostly up to 76.8 µM. Put shortly: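 Continuous culture of HepG2 cells with a membrane-impermeant DNA dye; rising fluorescence marks dead cells. Compound exposure lasted up to 40 h at 37 C, with reads every 8 h from 0 h.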
For `C=CCCC`, the Potency result is “inactive”.

For the compound `CC(C)(C)c1ccc(CCC=O)cc1`, the Potency entry was “inactive”.

As to `O=C(Nc1ccccc1)c1cc([N+](=O)[O-])ccc1Cl`, the Potency result is “inactive”.

For the compound `CC(C)=CCC[C@H](C)CCO`, the Potency entry was “inactive”.

As to `CC(=O)Nc1ccn(C2COC(COC(=O)c3ccccc3)O2)c(=O)n1` (stereo not drawn), the Potency entry was “inactive”.

With `N#C[C@@H]1CC(F)(F)CN1C(=O)CNC1CC2CCC(C1)N2c1ncccn1` (stereo partly drawn), the Potency entry is “inactive”.

As for `CC(C)=CCCC(C)C=O` (stereo not drawn), the Potency result was “inactive”.

Consider `C=CC(=O)NC(C)(C)C`, for which the Potency entry was “inactive”.

In the case of `C1=COCCC1`, the Potency entry is “inactive”.

Consider `CCOC(OCC)OCC`, for which the Potency result is “inactive”.

Turning to `[O-][n+]1ccc(Cl)cc1`, the Potency result was “inactive”.

For the compound `CC1(C)C(=O)NC(=O)N1CO`, the Potency result is “inactive”.

On to `CCCCCCCCS`, for which the Potency entry was “inactive”.

Regarding `O=C(NC1CCN(CCc2c[nH]c3ccccc23)CC1)c1ccccc1`, the Potency result was “inactive”.

`CCC(C(=O)O)c1ccc(N2Cc3ccccc3C2=O)cc1` (stereo not drawn): the Potency entry was “inactive”.

`Cc1ccccc1CCO`: the Potency result is “inactive”.

On to `O=c1[nH]nc(-c2ccc([N+](=O)[O-])o2)o1`, for which the Potency entry was “inactive”.

For `CCC(=O)O[C@]1(C(=O)COC)[C@@H](C)C[C@H]2[C@@H]3CCC4=CC(=O)C=C[C@]4(C)C3(F)[C@@H](O)C[C@@]21C` (stereo partly drawn), the Potency entry is “inactive”.

With `O=C(OCCOCCOCCOC(=O)c1ccccc1)c1ccccc1`, the Potency entry is “inactive”.

Take `COC(=O)c1cc(Cl)ccc1[N+](=O)[O-]`: the Potency result was “inactive”.

In the case of `Cc1cccc(C)c1NC(=O)CN1CCCC1`, the Potency result is “inactive”.

Take `COC(=O)/C=C/C(C)=C\C=C\C(C)=C\C=C\C=C(C)\C=C\C=C(C)\C=C\C(=O)O`: the Potency entry was “inactive”.

With `CCc1ccc(C(=O)C(C)CN2CCCCC2)cc1` (stereo not drawn), the Potency result was “inactive”.

As for `OCCOc1cccc(OCCO)c1`, the Potency entry was “inactive”.

Regarding `C=CC(C)(O)CC/C=C(/C)CCC=C(C)C` (stereo not drawn), the Potency result is “inactive”.

As to `O=C(OC1C[C@H]2CC[C@@H](C1)[N+]21CCCC1)C(O)(c1ccccc1)c1ccccc1` (stereo partly drawn), the Potency entry was “inactive”.

`CC(C)(Cc1c[nH]c2ccccc12)NCC(O)COc1ccccc1C#N` (stereo not drawn): the Potency result was “inactive”.

`CNc1ccccc1`: the Potency entry was “inactive”.

For the compound `CCCCCCC/C=C/C=O`, the Potency result is “inactive”.

For the compound `NCCOCCOCCN`, the Potency result was “inactive”.

With `FC1(F)C(F)(F)C(F)(F)C2(F)C(F)(C1(F)F)C(F)(F)C(F)(F)C1(F)C(F)(F)C(F)(F)C(F)(F)C(F)(F)C12F` (stereo not drawn), the Potency result was “inactive”.

Take `COc1ccnc2c1CCCCC2S(=O)c1nc2ccccc2[nH]1` (stereo not drawn): the Potency result was “inactive”.

Take `CCCCCCCCCCCCCCCCN`: the Potency is 23.9 µM (active).

Regarding `FC(F)(Cl)C(F)(Cl)Cl`, the Potency entry was “inactive”.

For the compound `Cc1cc(C)c(C)c(O)c1`, the Potency result is “inactive”.

For the compound `CC(=O)c1cccnc1`, the Potency result is “inactive”.

In the case of `Cc1c(Cl)cccc1[N+](=O)[O-]`, the Potency entry was “inactive”.

In the case of `CCN(CC)CC(=O)OCC(=O)[C@@]1(O)CC[C@H]2[C@@H]3CCC4=CC(=O)CC[C@]4(C)[C@H]3[C@@H](O)C[C@@]21C`, the Potency entry is “inactive”.

As to `CCCc1ccc(OC)cc1`, the Potency entry is “inactive”.
